# ELG1 DNA repair – inhibitors of ELG1-dependent DNA repair in HEK293T cells. Potency, µM (top dose mostly 46.1 µM), for inactives: at the highest dose activity change, negative = inhibition, most hits filed as inhibitors. HEK293T ELG1-luciferase reporter, luminescence, 16 h; DNA damage induced by 5-fluorouridine. AID 504467. actives 2.3% (n = 330,000); note: potency is the fitted concentration of half-maximal effect; nearly all actives have a fitted effect of over 55% in size
#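 Reporter activity after DNA damage by 5-fluorouridine is monitored. Compound-treated cells incubate 16 hr at 37 °C, then ONE-Glo is added for 30 min before luminescence reading.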
# IL-1B inflam inh – inflammasome signaling inhibition, IL-1 beta readout; THP-1 LPS/ATP IL-1B secretion, AlphaLISA, 16 h; stronger effect = lower value; activity change, % at 57.5 µM; actives 4.7% (n = 360,000); in the data active = activity change below about -50%; inconclusive = mostly about -30% to -49%
#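 Secreted IL-1B measured by AlphaLISA bead assay after 16 h compound exposure of THP-1 cells; compounds (final up to 57.5 uM) added 1 h before LPS (250 ng/mL) and ATP (1.25 mM) stimulation; lower signal means less secretion.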
# Gal4-VP16 FLuc – Gal4-VP16 reporter inhibition counter-screen; actives 3.5% (n = 310,000); AID 2546; Drosophila S2 Gal4-VP16 UAS-luciferase, luminescence, 20 h; Potency, µM (highest dose often 53.6 µM), inactives show at the highest dose activity, negative = inhibition, actives largely listed as inhibitors;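 note: Gal4-VP16 expression switched on by copper sulfate through the metallothionein promoter; potency is the fitted concentration of half-maximal effect; nearly all actives have a fitted effect of over 50% in size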
# RORg inh – inhibitors of mouse ROR gamma transcriptional activity; P51450; Potency, µM (top dose mostly 53.6 µM), without a hit: at the top dose activity change, negative = inhibition, most hits filed as inhibitors; AID 2551; actives 5.4% (n = 310,000); Drosophila S2 Gal4-RORgamma UAS-luciferase reporter, 20 h; note: potency is the fitted concentration of half-maximal effect; nearly all actives have a fitted effect of over 60% in size
# Target sequence (P51450 whole entry, looked up, the tested form may be a part): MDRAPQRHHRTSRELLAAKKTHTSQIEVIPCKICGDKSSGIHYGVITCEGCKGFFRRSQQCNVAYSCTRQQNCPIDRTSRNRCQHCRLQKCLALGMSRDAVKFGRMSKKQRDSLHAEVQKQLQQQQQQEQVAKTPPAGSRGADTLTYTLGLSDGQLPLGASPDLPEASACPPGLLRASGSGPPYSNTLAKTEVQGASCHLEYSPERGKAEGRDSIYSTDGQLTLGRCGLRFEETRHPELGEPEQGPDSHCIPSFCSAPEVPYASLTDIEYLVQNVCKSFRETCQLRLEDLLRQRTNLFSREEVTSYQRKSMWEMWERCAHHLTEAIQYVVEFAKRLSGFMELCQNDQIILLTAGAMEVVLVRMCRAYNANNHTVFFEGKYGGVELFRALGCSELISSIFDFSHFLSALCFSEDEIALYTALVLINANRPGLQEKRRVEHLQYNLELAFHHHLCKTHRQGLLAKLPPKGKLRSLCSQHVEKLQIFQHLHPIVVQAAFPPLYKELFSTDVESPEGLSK
#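 Schneider cells (Drosophila), stable Gal4 DBD–ROR gamma + UAS-luc; 1 hr cmpd preincubation; Cu2+ induction 700 uM final; 20 hr ambient; luminescence.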
# TDP1 cell CPT – growth inhibition of DT40 Tdp1-/-;hTDP1 cells with camptothecin (screen for TDP1 inhibitors); chicken DT40 Tdp1-/-;hTDP1 cells + 20 nM CPT, ATP luminescence, 48 h; Potency, µM (highest dose often 46.2 µM), for inactives: at the top dose activity change, negative = growth inhibition, usual class: inhibitors; actives 12% (n = 420,000); note: potency is the fitted concentration of half-maximal effect; nearly all actives have a fitted effect of over 55% in size
#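 Chicken DT40 Tdp1-/- cells stably complemented with human TDP1 were seeded at 400 cells/well in medium containing 20 nM camptothecin, exposed to pin-transferred compounds, and grown at 37 °C for at least 48 hr. Viability was read as ATP luminescence.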
# TDP1 cell noCPT – qHTS for Inhibitors of human tyrosyl-DNA phosphodiesterase 1 (TDP1): qHTS in cells in absence of CPT. Potency, µM (highest dose often 46.2 µM), inactives show top-dose activity change, negative = growth inhibition, most hits filed as inhibitors. DT40 Tdp1-/- hTDP1 cells, no CPT, ATP luminescence, 48 h. actives 15% (n = 420,000); note: potency is the fitted concentration of half-maximal effect; nearly all actives have a fitted effect of over 55% in size
#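 No-CPT arm: Tdp1-/-;hTDP1 DT40 cells (400/well) plus compounds, incubated ≥48 hr at 37 °C. Readout CellTiter-Glo luminescence.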
# * hit, by the source's call; ? = inconclusive; nt = no result shown; [ ] = dose if it differs, or a comment. In the library only some 21% were active in any assay of this set; here they are far more common. Unless noted, calls come from the whole dose curve; as a rule, active = well fitted curve in the direction sought with a large enough effect; inconclusive = small, poorly fitted or top-dose-only effect, or another doubt; inactive = no such curve, though single readings can be large; an effect the other way counts as inactive or inconclusive. % is set by controls: 0 for no effect and ±100 for the full control effect.
SMILES,ELG1 DNA repair,IL-1B inflam inh,Gal4-VP16 FLuc,RORg inh,TDP1 cell CPT,TDP1 cell noCPT
COc1ccccc1CNC(=O)CCC(=O)N1CC(C)Sc2ccccc21 (configuration not stated),5%,-28,-2%,-1%,18µM*,?
COc1ccc(C(C[N+](=O)[O-])c2c(-c3ccccc3)cc3ccccn23)cc1 (configuration not stated),?,-20,-15%,-10%,23µM*,18µM*
CC(Oc1ccc2c(c1)c1ccnc3c4ccccc4c(=O)n2c13)C(=O)NCCN1CCOCC1 (configuration not stated),?,-51*,?,-43%,8.2µM*,7.3µM*
COc1ccc(C2CC(=O)c3c([nH]c(C(=O)OC(C)C)c3C)C2)cc1OC (configuration not stated),?,11,7%,24%,23µM*,21µM*
CCCOc1ccc2[nH]c(C(=O)N/N=C/c3cc(OC)c(OC)c(OC)c3)cc2c1,?,0,-16%,?,?,16µM*
O=C(Nc1ccccn1)c1ccc2c(c1)OCO2,?,-17,?,-40%,-25%,-30%
O=C(Nc1ccc(Cl)cc1)C1CCCN(S(=O)(=O)c2ccc3[nH]c(=O)ccc3c2)C1 (configuration not stated),nt,nt,nt,nt,?,-20%
CS(=O)(=O)NN1C(=O)c2ccccc2NC1c1c[nH]c2ccccc12 (configuration not stated),-1%,26,0%,11%,4%,1%
Cc1ccc(OCC(=O)Nc2cc(S(=O)(=O)N3CCCCC3)ccc2N2CCN(C)CC2)c(C)c1,?,?,nt,nt,15µM*,9.2µM*
Oc1ccccc1N=Cc1sc2ccccc2c1Cl,-16%,10,?,-9%,?,18µM*
NC(=S)NCCC[C@H](N)C(=O)O,nt,nt,nt,nt,-4%[92.5 µM],10%[92.5 µM]
Cc1cccc(C)c1NC(=O)CCCSc1nc2ccccc2s1,5%,18,12%,-9%,?,?
O=C(c1cccc(NS(=O)(=O)c2ccc(Br)cc2)c1)N1CCN(c2ccccc2O)CC1,0%,3,nt,nt,-4%,-20%
CCOC(=O)c1cc(S(=O)(=O)Nc2ccc(C)cc2Cl)[nH]n1,nt,nt,nt,nt,-20%,-27%
CCCCCOC(=O)c1[nH]c2c(c1C)C(=O)C(C(=O)OC)C(C)C2 (configuration not stated),-23%,?,10%,?,9.2µM*,18µM*
COc1cccc(C(=O)NC2CCCc3c2cnn3-c2ccc(C)c(C)c2)c1OC (configuration not stated),-14%,-4,-24%,44%,?,?
CCOc1cccc(C2c3c(oc4ccc(F)cc4c3=O)C(=O)N2CCOC)c1 (configuration not stated),nt,nt,nt,nt,5%,-4%
O=C(/C=C/c1ccccc1Cl)c1ccc[nH]1,?,?,28%,-34%,?,?
Cc1ccc(S(=O)(=O)Nc2cc3c(cc2C)n(C)c(=O)c(=O)n3C)c(C)c1,nt,nt,nt,nt,-29%,?
CCOc1cc(CNc2ccc(O)cc2)ccc1OCc1ccc(Cl)cc1Cl,?,-106*,?,16µM*,15µM*,15µM*
CCOC(=O)CSc1nc2sc3c(c2c(=O)n1-c1ccccc1)CCN(C(C)C)C3,-6%,-2,-13%,-2%,-7%,?
O=C1CC(c2ccc3c(c2)OCCO3)Oc2ccc([N+](=O)[O-])cc21 (configuration not stated),?,-69*,13µM*,11µM*,?,16µM*

# High-throughput results from PubChem.
